Experimental data taken from PubChem BioAssay (EPA / NIEHS).
Calls of active or inactive are those of the source. The calls were made as follows: active = hit-call score of the fitted dose curve at least 0.9, where 1 is the maximum; inactive = score below 0.9.

Assays:
[1] = ATG_CRE_CIS: Attagene CIS-FACTORIAL HepG2 Assay for human cAMP Responsive Element (CRE) binding protein 3 (AID 2282926); conditions: HepG2 CRE cis-reporter, Attagene multiplexed mRNA; actives raise or lower the signal
Outline: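 Readout: fluorescently labelled reporter transcripts resolved by capillary electrophoresis after RT-PCR, taken 24 h post-dosing in transfected HepG2. Endogenous transcription factor activity drives each cis-element reporter; gain or loss of signal fitted relative to DMSO control.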

[2] = target: CCAAT/enhancer-binding protein beta (Homo sapiens) (UniProt P17676); test: ATG_C_EBP_CIS: Attagene CIS-FACTORIAL HepG2 Assay for human CCAAT/Enhancer Binding Protein (C/EBP) beta (AID 2282927); conditions: HepG2 Attagene cis-factorial transcription factor reporter; actives raise or lower the signal
CCAAT/enhancer-binding protein beta (Homo sapiens), sequence (P17676 whole entry, looked up): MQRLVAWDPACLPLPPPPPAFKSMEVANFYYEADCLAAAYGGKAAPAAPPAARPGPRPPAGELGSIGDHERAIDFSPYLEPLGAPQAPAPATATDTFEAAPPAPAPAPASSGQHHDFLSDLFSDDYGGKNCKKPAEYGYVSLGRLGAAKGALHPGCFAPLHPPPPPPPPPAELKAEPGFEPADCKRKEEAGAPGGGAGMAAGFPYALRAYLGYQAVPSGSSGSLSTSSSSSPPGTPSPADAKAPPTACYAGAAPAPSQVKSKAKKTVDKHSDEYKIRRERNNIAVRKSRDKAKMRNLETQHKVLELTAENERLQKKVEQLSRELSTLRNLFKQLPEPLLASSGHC
Outline: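 Following a 24 h incubation with test chemical, transfected HepG2 cells yielded RNA whose reporter transcripts were quantified by RT-PCR and fluorescent capillary electrophoresis, with DMSO serving as baseline for bidirectional fitting.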

[3] = ATG_CMV_CIS: Attagene CIS-FACTORIAL HepG2 Assay for human CMV (Internal Marker) (AID 2282928); conditions: HepG2 CMV promoter reporter, transcription factor profiling; actives raise or lower the signal;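 also: endpoint acts as a background internal control marker rather than a target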
Outline: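 Reporter transcripts from transfected HepG2 cells are isolated after 24 h of chemical dosing, reverse-transcribed and amplified. Fragments labeled with 6-FAM are cut with HpaI and quantified by capillary electrophoresis; DMSO defines baseline.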

[4] = ATG_DR4_LXR_CIS: Attagene CIS-FACTORIAL HepG2 Assay for human Liver X Receptor (LXR), DR4 submotif (AID 2282929); conditions: HepG2 Attagene DR4 cis-reporter, mRNA transcription; actives raise or lower the signal
Outline: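 HepG2 cells transiently transfected with cis-promoter-driven multiplexed reporter units (DR4 element) were dosed for 24 h. Reporter mRNA was quantified by RT-PCR, fluorescent primer extension, HpaI digestion and capillary electrophoresis; bidirectional fitting versus DMSO baseline.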

[5] = target: Aryl hydrocarbon receptor (Homo sapiens) (UniProt P35869); test: ATG_Ahr_CIS: Attagene CIS-FACTORIAL HepG2 Assay for human Aryl Hydrocarbon Receptor (Ahr) (AID 2282930); conditions: HepG2 AhR cis-factorial reporter transcription; actives raise or lower the signal
Aryl hydrocarbon receptor (Homo sapiens), sequence (P35869 whole entry, looked up): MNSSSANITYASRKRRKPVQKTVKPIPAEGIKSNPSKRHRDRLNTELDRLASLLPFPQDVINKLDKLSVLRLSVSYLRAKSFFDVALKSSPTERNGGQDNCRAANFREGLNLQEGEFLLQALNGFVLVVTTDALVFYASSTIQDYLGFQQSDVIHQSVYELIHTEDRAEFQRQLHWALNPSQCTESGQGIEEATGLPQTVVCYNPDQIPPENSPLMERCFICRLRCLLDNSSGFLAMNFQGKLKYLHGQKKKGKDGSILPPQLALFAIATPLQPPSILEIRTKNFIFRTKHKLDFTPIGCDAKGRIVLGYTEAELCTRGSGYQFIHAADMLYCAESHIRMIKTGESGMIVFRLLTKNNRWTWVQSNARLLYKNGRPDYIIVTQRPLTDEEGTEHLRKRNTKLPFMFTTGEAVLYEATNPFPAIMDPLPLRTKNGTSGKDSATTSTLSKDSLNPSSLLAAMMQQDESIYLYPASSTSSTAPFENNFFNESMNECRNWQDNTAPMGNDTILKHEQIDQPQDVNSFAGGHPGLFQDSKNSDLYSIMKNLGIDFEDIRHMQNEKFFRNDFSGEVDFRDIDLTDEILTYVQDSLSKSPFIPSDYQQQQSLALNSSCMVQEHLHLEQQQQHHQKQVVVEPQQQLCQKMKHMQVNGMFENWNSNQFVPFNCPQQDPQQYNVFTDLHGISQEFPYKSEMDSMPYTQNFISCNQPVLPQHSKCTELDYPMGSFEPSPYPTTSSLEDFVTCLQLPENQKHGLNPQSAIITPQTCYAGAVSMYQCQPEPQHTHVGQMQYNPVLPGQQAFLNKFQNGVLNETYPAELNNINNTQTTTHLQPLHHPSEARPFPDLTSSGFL
Outline: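 Values derive from bidirectional fitting against DMSO negative control. Underlying signal: cis-element reporter mRNA in transiently transfected HepG2, harvested 24 h post-dose and measured by RT-PCR plus capillary electrophoresis.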

[6] = ATG_AP_1_CIS: Attagene CIS-FACTORIAL HepG2 Assay for human Activator Protein 1 (AP-1) (AID 2282931); conditions: HepG2 Attagene cis-factorial AP-1 reporter mRNA; actives raise or lower the signal
Outline: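 HepG2 cells transiently transfected with cis-element-driven multiplex reporter units; 24 h compound exposure. Reporter mRNA quantified by RT-PCR, FAM-labelled fragments resolved by capillary electrophoresis; bidirectional fit versus DMSO baseline.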

[7] = ATG_AP_2_CIS: Attagene CIS-FACTORIAL HepG2 Assay for human Activator Protein 2 (AP-2) (AID 2282932); conditions: HepG2 AP-2 cis-reporter, Attagene transcription factor profiling; actives raise or lower the signal
Outline: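 Cells (HepG2) transfected with promoter-driven reporter constructs, treated 24 h. Total RNA reverse-transcribed, reporter cDNA PCR-amplified, FAM-labelled by primer extension, digested, resolved by capillary electrophoresis. Activity fitted both directions versus DMSO.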

[8] = ATG_BRE_CIS: Attagene CIS-FACTORIAL HepG2 Assay for human Bone Morphogenetic Protein (BMP) Response Element (BRE) (AID 2282933); conditions: HepG2 BMP response element reporter, Attagene transcription factor profiling; actives raise or lower the signal
Outline: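 Endogenous transcription factor activity read in transiently transfected HepG2 cells after 24 h chemical exposure. Bidirectional curve fitting against DMSO; readout is reporter transcript level by RT-PCR with capillary electrophoresis of labelled products.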

[9] = target: Transcription factor E2F1 (Homo sapiens) (UniProt Q01094); test: ATG_E2F_CIS: Attagene CIS-FACTORIAL HepG2 Assay for human E2F Transcription Factor 1 (AID 2282935); conditions: HepG2 Attagene cis-reporter, E2F reporter RNA transcripts; actives raise or lower the signal
Transcription factor E2F1 (Homo sapiens), sequence (Q01094 whole entry, looked up): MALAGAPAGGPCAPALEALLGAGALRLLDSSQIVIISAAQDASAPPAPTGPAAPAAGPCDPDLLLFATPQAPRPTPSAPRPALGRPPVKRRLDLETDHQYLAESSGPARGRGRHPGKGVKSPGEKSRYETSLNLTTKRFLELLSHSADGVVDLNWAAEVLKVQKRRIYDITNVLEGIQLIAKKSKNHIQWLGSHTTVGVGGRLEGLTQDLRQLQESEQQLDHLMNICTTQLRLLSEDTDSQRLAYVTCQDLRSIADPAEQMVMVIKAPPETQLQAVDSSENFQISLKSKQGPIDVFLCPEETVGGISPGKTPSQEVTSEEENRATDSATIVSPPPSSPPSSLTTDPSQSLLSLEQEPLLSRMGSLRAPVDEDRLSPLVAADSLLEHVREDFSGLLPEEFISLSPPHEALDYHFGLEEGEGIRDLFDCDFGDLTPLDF
Outline: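 First, HepG2 cells were transfected with reporter transcription units. Next, they were dosed for 24 h. Then RNA was isolated, converted to cDNA, PCR-amplified, FAM-labeled, HpaI-digested and analyzed by capillary electrophoresis.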

[10] = ATG_E_Box_CIS: Attagene CIS-FACTORIAL HepG2 Assay for human Enhancer Box (E-box) (AID 2282936); conditions: HepG2 E-box cis-reporter transcription, actives raise or lower the signal
Outline: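 Endogenous transcription factor activity was sensed in human HepG2 liver cells through transfected cis-promoter reporter units. After 24 h of dosing, total RNA was reverse-transcribed and reporter cDNA resolved by capillary electrophoresis.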

[11] = ATG_M_61_CIS: Attagene CIS-FACTORIAL HepG2 Assay for M61 Transcription Factor (Internal Marker) (AID 2282937); conditions: HepG2 Attagene CIS-FACTORIAL M61 internal marker reporter; actives raise or lower the signal
Outline: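 HepG2 cells transiently transfected with cis-element-driven multiple reporter transcription units, dosed for 24 h. Reporter mRNA measured by RT-PCR, 6-FAM primer-extension labelling, HpaI digestion and capillary electrophoresis; bidirectional fit versus DMSO baseline.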

[12] = ATG_EGR_CIS: Attagene CIS-FACTORIAL HepG2 Assay for human Early Growth Response 1 (EGR1) (AID 2282938); conditions: HepG2 Attagene CIS-FACTORIAL EGR reporter mRNA; actives raise or lower the signal
Outline: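 HepG2 cells transiently transfected with cis-promoter-driven multiplexed reporter transcription units; reporter mRNA measured 24 h after compound dosing by RT-PCR, 6-FAM primer extension, HpaI digestion and capillary electrophoresis. Bidirectional fit versus DMSO baseline.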

[13] = ATG_Ets_CIS: Attagene CIS-FACTORIAL HepG2 Assay for human Erythroblast Transformation Specific (ETS) (AID 2282941); conditions: HepG2 ETS cis-reporter transcription, actives raise or lower the signal
Outline: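 Bidirectional fit versus DMSO of reporter mRNA signal, detected by RT-PCR and capillary electrophoresis in HepG2 cells transiently transfected with cis-element reporters and dosed 24 h.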

[14] = target: Hepatocyte nuclear factor 3-beta (Homo sapiens) (UniProt Q9Y261); test: ATG_FoxA2_CIS: Attagene CIS-FACTORIAL HepG2 Assay for human Forkhead box A2 (FOXA2) (AID 2282942); conditions: HepG2 cis-reporter transcription factor activity, 24 h; actives raise or lower the signal
Hepatocyte nuclear factor 3-beta (Homo sapiens), sequence (Q9Y261 whole entry, looked up): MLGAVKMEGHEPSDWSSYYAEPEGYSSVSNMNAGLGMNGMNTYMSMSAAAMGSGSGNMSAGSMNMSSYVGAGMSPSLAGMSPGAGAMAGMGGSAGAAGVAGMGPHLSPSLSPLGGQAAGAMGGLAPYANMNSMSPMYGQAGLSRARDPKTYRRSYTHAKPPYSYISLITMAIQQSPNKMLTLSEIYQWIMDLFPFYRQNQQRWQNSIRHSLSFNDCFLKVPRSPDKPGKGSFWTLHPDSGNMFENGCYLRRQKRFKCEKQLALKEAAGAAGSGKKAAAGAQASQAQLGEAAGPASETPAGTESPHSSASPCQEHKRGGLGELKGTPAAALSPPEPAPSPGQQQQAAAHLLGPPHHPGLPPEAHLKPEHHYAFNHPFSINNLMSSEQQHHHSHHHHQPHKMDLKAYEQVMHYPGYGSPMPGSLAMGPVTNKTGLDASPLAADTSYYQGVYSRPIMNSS
Outline: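 HepG2 cells transiently transfected with multiple cis-regulated reporter transcription units, dosed for 24 h. Reporter mRNA measured by RT-PCR, 6-FAM labelling, HpaI digestion and capillary electrophoresis; bidirectional fitting against DMSO baseline.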

[15] = ATG_FoxO_CIS: Attagene CIS-FACTORIAL HepG2 Assay for human Forkhead box O (FoxO) (AID 2282943); conditions: HepG2 Attagene cis-reporter, FoxO element, mRNA; actives raise or lower the signal
Outline: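 Values reflect reporter mRNA induction or loss in HepG2 cells 24 h post-dosing, fitted bidirectionally with DMSO as negative control and baseline. Detection used RT-PCR and fluorescence capillary electrophoresis.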

[16] = ATG_GATA_CIS: Attagene CIS-FACTORIAL HepG2 Assay for human GATA Binding Protein (AID 2282944); conditions: HepG2 GATA cis-element reporter, Attagene multiplex mRNA; actives raise or lower the signal
Outline: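 Reporter transcripts from a GATA cis-regulated unit, among multiplexed reporters in transfected HepG2 cells, were measured by RT-PCR with capillary electrophoresis after 24 h dosing. Induction or loss scored relative to DMSO.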

[17] = ATG_GLI_CIS: Attagene CIS-FACTORIAL HepG2 Assay for human Zinc Finger Protein GLI1 (AID 2282945); conditions: HepG2, Attagene cis-factorial reporter mRNA, GLI element; actives raise or lower the signal
Outline: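 HepG2 cells transiently transfected with cis-promoter multiplexed reporter units report endogenous transcription factor activity. After 24 h chemical exposure, reporter mRNA was quantified by RT-PCR, 6-FAM labelling, HpaI digestion and capillary electrophoresis, with bidirectional fitting against DMSO.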

[18] = target: Retinoic acid receptor alpha (Homo sapiens) (UniProt P10276); test: ATG_DR5_RAR_CIS: Attagene CIS-FACTORIAL HepG2 Assay for human Retinoic Acid Receptor Alpha (RARE), DR5 submotif (AID 2282934); conditions: HepG2 Attagene cis-factorial RARE DR5 reporter, mRNA; actives raise or lower the signal;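 as to AC50: reporter responds to endogenous RAR alpha beta and gamma in HepG2 not RARA alone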
Retinoic acid receptor alpha (Homo sapiens), sequence (P10276 whole entry, looked up): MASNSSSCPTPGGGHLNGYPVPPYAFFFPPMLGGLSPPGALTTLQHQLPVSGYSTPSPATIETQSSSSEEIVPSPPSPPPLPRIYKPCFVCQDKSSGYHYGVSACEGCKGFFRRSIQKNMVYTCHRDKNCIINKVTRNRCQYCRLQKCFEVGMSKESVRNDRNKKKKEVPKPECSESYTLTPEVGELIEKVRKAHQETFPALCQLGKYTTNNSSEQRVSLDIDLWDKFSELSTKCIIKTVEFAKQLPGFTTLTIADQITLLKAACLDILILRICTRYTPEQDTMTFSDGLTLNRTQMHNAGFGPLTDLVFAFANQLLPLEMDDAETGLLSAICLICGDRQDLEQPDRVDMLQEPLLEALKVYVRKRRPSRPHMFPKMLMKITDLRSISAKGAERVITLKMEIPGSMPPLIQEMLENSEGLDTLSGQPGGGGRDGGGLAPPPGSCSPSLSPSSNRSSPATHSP
Outline: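 Endpoint fitted in both directions relative to DMSO as negative control. It reflects DR5 cis-element reporter mRNA induction in transiently transfected HepG2 cells, measured 24 h after dosing through RT-PCR and fluorescent capillary electrophoresis.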

[19] = ATG_M_19_CIS: Attagene CIS-FACTORIAL HepG2 Assay for M19 Transcription Factor (Internal Marker) (AID 2282939); conditions: HepG2 Attagene CIS-FACTORIAL M19 internal marker reporter; actives raise or lower the signal
Outline: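 Internal marker readout, fitted in both directions against DMSO, from HepG2 cells carrying transfected cis-element reporter constructs; RT-PCR and capillary electrophoresis of reporter mRNA after 24 h exposure.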

[20] = ATG_ERE_CIS: Attagene CIS-FACTORIAL HepG2 Assay for Estrogen Response Element (ERE) (AID 2282940); conditions: HepG2 ERE cis-reporter, Attagene RNA transcript; actives raise or lower the signal
Outline: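 After 24 h compound treatment, RNA from transfected HepG2 cells was reverse-transcribed, reporter cDNA PCR-amplified, FAM-labelled, HpaI-cut and resolved by capillary electrophoresis. ERE-driven cis reporter transcripts reflect endogenous factors; gain or loss scored against DMSO.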

CC(=[OH+])/C=C(/C)[O-].CC(=[OH+])/C=C(/C)[O-].CC(=[OH+])/C=C(/C)[O-].[Al]
outcome [1]: inactive | outcome [2]: inactive | outcome [3]: inactive | outcome [4]: inactive | outcome [5]: inactive | outcome [6]: inactive | outcome [7]: inactive | outcome [8]: inactive | outcome [9]: inactive | outcome [10]: inactive | outcome [11]: inactive | outcome [12]: inactive | outcome [13]: inactive | outcome [14]: inactive | outcome [15]: inactive | outcome [16]: inactive | outcome [17]: inactive

O=Cc1cccc(Oc2ccccc2)c1
outcome [1]: inactive | outcome [2]: inactive | outcome [3]: inactive | outcome [4]: inactive | outcome [5]: inactive | outcome [6]: inactive | outcome [8]: inactive | outcome [18]: inactive | outcome [9]: inactive | outcome [10]: inactive | outcome [11]: inactive | outcome [12]: inactive | outcome [13]: inactive | outcome [14]: inactive | outcome [15]: inactive | outcome [16]: inactive | outcome [17]: inactive

O=C(O)Cc1ccccc1
outcome [1]: inactive | outcome [2]: inactive | outcome [3]: inactive | outcome [4]: inactive | outcome [5]: inactive | outcome [6]: inactive | outcome [8]: inactive | outcome [18]: inactive | outcome [9]: inactive | outcome [10]: inactive | outcome [11]: inactive | outcome [12]: inactive | outcome [19]: inactive | outcome [20]: inactive | outcome [13]: inactive | outcome [14]: inactive | outcome [15]: inactive | outcome [16]: inactive

CC(C#N)CCC#N (stereo not drawn)
outcome [2]: inactive | outcome [3]: inactive | outcome [4]: inactive | outcome [5]: inactive | outcome [6]: inactive | outcome [7]: inactive | outcome [8]: inactive | outcome [18]: inactive | outcome [9]: inactive | outcome [10]: inactive | outcome [11]: inactive | outcome [12]: inactive | outcome [19]: inactive | outcome [20]: inactive | outcome [13]: inactive | outcome [14]: inactive | outcome [15]: inactive | outcome [16]: inactive

COC[C@H](C)N(C(=O)CCl)c1c(C)csc1C
outcome [1]: inactive | outcome [2]: inactive | outcome [3]: inactive | outcome [4]: inactive | outcome [5]: inactive | outcome [6]: inactive | outcome [8]: inactive | outcome [9]: inactive | outcome [10]: inactive | outcome [11]: inactive | outcome [12]: inactive | outcome [19]: inactive | outcome [20]: inactive | outcome [13]: inactive | outcome [14]: inactive | outcome [15]: inactive | outcome [16]: inactive | outcome [17]: inactive

N#CCc1ccc(Cl)cc1
outcome [2]: inactive | outcome [3]: inactive | outcome [4]: inactive | outcome [5]: inactive | outcome [6]: inactive | outcome [7]: inactive | outcome [8]: inactive | outcome [18]: inactive | outcome [9]: inactive | outcome [10]: inactive | outcome [11]: inactive | outcome [12]: inactive | outcome [19]: inactive | outcome [20]: inactive | outcome [13]: inactive | outcome [14]: inactive | outcome [15]: inactive | outcome [16]: inactive

CCOC(=O)/C=C(C)/C=C/C[C@@H](C)CCCC(C)C
AC50 [1]: 23.5 µM (active) | AC50 [2]: 179 µM (active) | AC50 [3]: 132 µM (active) | AC50 [4]: 53.5 µM (active) | AC50 [6]: 100 µM (active) | outcome [8]: inactive | AC50 [18]: 33.4 µM (active) | AC50 [9]: 180 µM (active) | AC50 [10]: 106 µM (active) | AC50 [12]: 158 µM (active) | AC50 [19]: 157 µM (active) | outcome [20]: inactive | outcome [13]: inactive | outcome [14]: inactive | outcome [15]: inactive | AC50 [16]: 158 µM (active) | AC50 [17]: 149 µM (active)

COc1ccc(OC)c(C=O)c1
outcome [1]: inactive | outcome [2]: inactive | outcome [3]: inactive | outcome [4]: inactive | outcome [5]: inactive | outcome [6]: inactive | outcome [8]: inactive | outcome [18]: inactive | outcome [9]: inactive | outcome [10]: inactive | outcome [12]: inactive | outcome [19]: inactive | outcome [13]: inactive | outcome [14]: inactive | outcome [15]: inactive | outcome [16]: inactive

CCc1ccccc1N
outcome [1]: inactive | outcome [2]: inactive | outcome [3]: inactive | outcome [4]: inactive | AC50 [5]: 67.2 µM (active) | outcome [6]: inactive | outcome [8]: inactive | outcome [18]: inactive | outcome [9]: inactive | outcome [10]: inactive | outcome [11]: inactive | outcome [12]: inactive | outcome [19]: inactive | outcome [20]: inactive | outcome [13]: inactive | outcome [14]: inactive | outcome [15]: inactive | outcome [16]: inactive | outcome [17]: inactive
